Data reported in publication PMC11062922 (Nature Chemical Biology, 2023).
Read-outs that look alike come from different tables or passages of the source.

Tests used:
IRAK4 = conditions: read-out: apparent Kd, n = 1
MAP2K2 = conditions: read-out: apparent Kd, n = 1
[1] = compound concentrations:100 nM and 1000 nM (sheet 'Lestaurtinib' of Supplementary Table 1),run:Lestaurtinib_02443_R2,Plate:MR009
[2] = compound concentrations:100 nM and 1000 nM (sheet 'Lestaurtinib' of Supplementary Table 1),run:Lestaurtinib_02443_R3,Plate:MR009
[3] = compound concentrations:100 nM and 1000 nM (sheet 'Lestaurtinib' of Supplementary Table 1),run:Lestaurtinib_02473_R1,Plate:MR010
[4] = compound concentrations:100 nM and 1000 nM (sheet 'Lestaurtinib' of Supplementary Table 1),run:Lestaurtinib_02482_R1,Plate:MR011
[5] = compound concentrations:100 nM and 1000 nM (sheet 'Lestaurtinib' of Supplementary Table 1),run:Lestaurtinib_02482_R2,Plate:MR011
[6] = compound concentrations:100 nM and 1000 nM (sheet 'Lestaurtinib' of Supplementary Table 1),run:Lestaurtinib_02482_R3,Plate:MR011
[7] = compound concentrations:100 nM and 1000 nM (sheet 'Lestaurtinib' of Supplementary Table 1),run:Lestaurtinib_02496_R3,Plate:MR013
[8] = compound concentrations:100 nM and 1000 nM (sheet 'Lestaurtinib' of Supplementary Table 1),run:Lestaurtinib_02566_R3,Plate:MR014
[9] = compound concentrations:100 nM and 1000 nM (sheet 'Lestaurtinib' of Supplementary Table 1),run:Lestaurtinib_02577_R1,Plate:MR016
[10] = compound concentrations:100 nM and 1000 nM (sheet 'Lestaurtinib' of Supplementary Table 1),run:Lestaurtinib_02577_R2,Plate:MR016
[11] = compound concentrations:100 nM and 1000 nM (sheet 'Lestaurtinib' of Supplementary Table 1),run:Lestaurtinib_02577_R3,Plate:MR016
[12] = compound concentrations:100 nM and 1000 nM (sheet 'Lestaurtinib' of Supplementary Table 1),run:Lestaurtinib_02601_R1,Plate:MR018

Work on Lestaurtinib yielded a potency estimated from few doses (IRAK4; [1]) of 0.0922 µM, a potency estimated from few doses (IRAK4; [2]) of 0.0989 µM and a potency estimated from few doses (IRAK4; [3]) of 0.0798 µM. It also gave a potency estimated from few doses (IRAK4; compound concentrations:100 nM and 1000 nM (sheet 'Lestaurtinib' of Supplementary Table 1),run:Lestaurtinib_02473_R2,Plate:MR010) of 0.132 µM, a potency estimated from few doses (IRAK4; compound concentrations:100 nM and 1000 nM (sheet 'Lestaurtinib' of Supplementary Table 1),run:Lestaurtinib_02473_R3,Plate:MR010) of 0.0965 µM and a potency estimated from few doses (IRAK4; [4]) of 0.0782 µM. It also gave a potency estimated from few doses (IRAK4; [5]) of 0.18 µM, a potency estimated from few doses (IRAK4; [6]) of 0.0997 µM and a potency estimated from few doses (IRAK4; compound concentrations:100 nM and 1000 nM (sheet 'Lestaurtinib' of Supplementary Table 1),run:Lestaurtinib_02496_R1,Plate:MR013) of 0.124 µM. It also gave a potency estimated from few doses (IRAK4; compound concentrations:100 nM and 1000 nM (sheet 'Lestaurtinib' of Supplementary Table 1),run:Lestaurtinib_02496_R2,Plate:MR013) of 0.146 µM, a potency estimated from few doses (IRAK4; [7]) of 0.193 µM and a potency estimated from few doses (IRAK4; compound concentrations:100 nM and 1000 nM (sheet 'Lestaurtinib' of Supplementary Table 1),run:Lestaurtinib_02566_R1,Plate:MR014) of 0.142 µM. It also gave a potency estimated from few doses (IRAK4; [8]) of 0.0808 µM, a potency estimated from few doses (IRAK4; [9]) of 0.0886 µM and a potency estimated from few doses (IRAK4; [10]) of 0.0975 µM. It also gave a potency estimated from few doses (IRAK4; [11]) of 0.0638 µM, a potency estimated from few doses (IRAK4; [12]) of 0.144 µM and a potency estimated from few doses (IRAK4; compound concentrations:100 nM and 1000 nM (sheet 'Lestaurtinib' of Supplementary Table 1),run:Lestaurtinib_02601_R2,Plate:MR018) of 0.142 µM. The potency estimated from few doses (IRAK4; compound concentrations:100 nM and 1000 nM (sheet 'Lestaurtinib' of Supplementary Table 1),run:Lestaurtinib_02606_R1,Plate:MR019) was 0.0885 µM, the potency estimated from few doses (IRAK4; compound concentrations:100 nM and 1000 nM (sheet 'Lestaurtinib' of Supplementary Table 1),run:Lestaurtinib_02624_R2,Plate:MR020) was 0.143 µM and the potency estimated from few doses (IRAK4; compound concentrations:100 nM and 1000 nM (sheet 'Lestaurtinib' of Supplementary Table 1),run:Lestaurtinib_02624_R3,Plate:MR020) was 0.124 µM. The potency estimated from few doses (IRAK4; compound concentrations:100 nM and 1000 nM (sheet 'Lestaurtinib' of Supplementary Table 1),run:Lestaurtinib_02724_R2,Plate:MR021) was 0.0993 µM, the potency estimated from few doses (IRAK4; compound concentrations:100 nM and 1000 nM (sheet 'Lestaurtinib' of Supplementary Table 1),run:Lestaurtinib_02741_R1,Plate:MR023) was 0.0896 µM and the potency estimated from few doses (IRAK4; compound concentrations:100 nM and 1000 nM (sheet 'Lestaurtinib' of Supplementary Table 1),run:Lestaurtinib_02741_R3,Plate:MR023) was 0.0713 µM. For the same substance, the potency estimated from few doses (IRAK4; compound concentrations:100 nM and 1000 nM (sheet 'Lestaurtinib' of Supplementary Table 1),run:Lestaurtinib_02748_R3,Plate:MR024) was 0.0809 µM, the potency estimated from few doses (IRAK4; compound concentrations:100 nM and 1000 nM (sheet 'Lestaurtinib' of Supplementary Table 1),run:Lestaurtinib_02752_R2,Plate:MR025) was 0.16 µM and the potency estimated from few doses (IRAK4; compound concentrations:100 nM and 1000 nM (sheet 'Lestaurtinib' of Supplementary Table 1),run:Lestaurtinib_02752_R3,Plate:MR025) was 0.0801 µM. The potency estimated from few doses (IRAK4; compound concentrations:100 nM and 1000 nM (sheet 'Lestaurtinib' of Supplementary Table 1),run:Lestaurtinib_02765_R2,Plate:MR026) was 0.0757 µM, the potency estimated from few doses (IRAK4; compound concentrations:100 nM and 1000 nM (sheet 'Lestaurtinib' of Supplementary Table 1),run:Lestaurtinib_02766_R2,Plate:MR027) was 0.146 µM and the potency estimated from few doses (IRAK4; compound concentrations:100 nM and 1000 nM (sheet 'Lestaurtinib' of Supplementary Table 1),run:Lestaurtinib_02766_R3,Plate:MR027) was 0.121 µM. For the same substance, the potency estimated from few doses (IRAK4; compound concentrations:100 nM and 1000 nM (sheet 'Lestaurtinib' of Supplementary Table 1),run:Lestaurtinib_02768_R1,Plate:MR028) was 0.136 µM, the potency estimated from few doses (IRAK4; compound concentrations:100 nM and 1000 nM (sheet 'Lestaurtinib' of Supplementary Table 1),run:Lestaurtinib_02768_R2,Plate:MR028) was 0.0978 µM and the potency estimated from few doses (IRAK4; compound concentrations:100 nM and 1000 nM (sheet 'Lestaurtinib' of Supplementary Table 1),run:Lestaurtinib_02795_R2,Plate:MR022) was 0.0941 µM. For the same substance, the potency estimated from few doses (IRAK4; compound concentrations:100 nM and 1000 nM (sheet 'Lestaurtinib' of Supplementary Table 1),run:Lestaurtinib_02795_R3,Plate:MR022) was 0.239 µM, the potency estimated from few doses (IRAK4; compound concentrations:100 nM and 1000 nM (sheet 'Lestaurtinib' of Supplementary Table 1),run:Lestaurtinib_02896_R1,Plate:MR030) was 0.113 µM and the potency estimated from few doses (IRAK4; compound concentrations:100 nM and 1000 nM (sheet 'Lestaurtinib' of Supplementary Table 1),run:Lestaurtinib_03172_R2,Plate:MR031) was 0.0662 µM. For the same substance, the potency estimated from few doses (IRAK4; compound concentrations:100 nM and 1000 nM (sheet 'Lestaurtinib' of Supplementary Table 1),run:Lestaurtinib_03252_R1,Plate:MR032) was 0.0959 µM, the potency estimated from few doses (IRAK4; compound concentrations:100 nM and 1000 nM (sheet 'Lestaurtinib' of Supplementary Table 1),run:Lestaurtinib_03260_R2,Plate:MR033) was 0.132 µM and the potency estimated from few doses (IRAK4; compound concentrations:100 nM and 1000 nM (sheet 'Lestaurtinib' of Supplementary Table 1),run:Lestaurtinib_03260_R3,Plate:MR033) was 0.0851 µM. The potency estimated from few doses (MAP2K2; compound concentrations:100 nM and 1000 nM (sheet 'Lestaurtinib' of Supplementary Table 1),run:Lestaurtinib_02339_R1,Plate:MR001) was 1.93 µM, the potency estimated from few doses (MAP2K2; compound concentrations:100 nM and 1000 nM (sheet 'Lestaurtinib' of Supplementary Table 1),run:Lestaurtinib_02339_R2,Plate:MR001) was 0.822 µM and the potency estimated from few doses (MAP2K2; compound concentrations:100 nM and 1000 nM (sheet 'Lestaurtinib' of Supplementary Table 1),run:Lestaurtinib_02339_R3,Plate:MR001) was 0.836 µM. It also gave a potency estimated from few doses (MAP2K2; compound concentrations:100 nM and 1000 nM (sheet 'Lestaurtinib' of Supplementary Table 1),run:Lestaurtinib_02364_R1,Plate:MR002) of 1.21 µM, a potency estimated from few doses (MAP2K2; compound concentrations:100 nM and 1000 nM (sheet 'Lestaurtinib' of Supplementary Table 1),run:Lestaurtinib_02364_R2,Plate:MR002) of 1.67 µM and a potency estimated from few doses (MAP2K2; compound concentrations:100 nM and 1000 nM (sheet 'Lestaurtinib' of Supplementary Table 1),run:Lestaurtinib_02367_R1,Plate:MR003) of 0.557 µM. It also gave a potency estimated from few doses (MAP2K2; compound concentrations:100 nM and 1000 nM (sheet 'Lestaurtinib' of Supplementary Table 1),run:Lestaurtinib_02367_R2,Plate:MR003) of 0.665 µM, a potency estimated from few doses (MAP2K2; compound concentrations:100 nM and 1000 nM (sheet 'Lestaurtinib' of Supplementary Table 1),run:Lestaurtinib_02367_R3,Plate:MR003) of 2.22 µM and a potency estimated from few doses (MAP2K2; compound concentrations:100 nM and 1000 nM (sheet 'Lestaurtinib' of Supplementary Table 1),run:Lestaurtinib_02407_R1,Plate:MR005) of 0.0963 µM. For the same substance, the potency estimated from few doses (MAP2K2; compound concentrations:100 nM and 1000 nM (sheet 'Lestaurtinib' of Supplementary Table 1),run:Lestaurtinib_02407_R2,Plate:MR005) was 0.143 µM, the potency estimated from few doses (MAP2K2; compound concentrations:100 nM and 1000 nM (sheet 'Lestaurtinib' of Supplementary Table 1),run:Lestaurtinib_02407_R3,Plate:MR005) was 0.794 µM and the potency estimated from few doses (MAP2K2; compound concentrations:100 nM and 1000 nM (sheet 'Lestaurtinib' of Supplementary Table 1),run:Lestaurtinib_02422_R3,Plate:MR006) was 1.8 µM. It also gave a potency estimated from few doses (MAP2K2; compound concentrations:100 nM and 1000 nM (sheet 'Lestaurtinib' of Supplementary Table 1),run:Lestaurtinib_02437_R1,Plate:MR007) of 0.159 µM, a potency estimated from few doses (MAP2K2; compound concentrations:100 nM and 1000 nM (sheet 'Lestaurtinib' of Supplementary Table 1),run:Lestaurtinib_02437_R2,Plate:MR007) of 1.37 µM and a potency estimated from few doses (MAP2K2; compound concentrations:100 nM and 1000 nM (sheet 'Lestaurtinib' of Supplementary Table 1),run:Lestaurtinib_02437_R3,Plate:MR007) of 0.0989 µM. The potency estimated from few doses (MAP2K2; compound concentrations:100 nM and 1000 nM (sheet 'Lestaurtinib' of Supplementary Table 1),run:Lestaurtinib_02438_R1,Plate:MR008) was 1.8 µM, the potency estimated from few doses (MAP2K2; compound concentrations:100 nM and 1000 nM (sheet 'Lestaurtinib' of Supplementary Table 1),run:Lestaurtinib_02438_R2,Plate:MR008) was 0.876 µM and the potency estimated from few doses (MAP2K2; compound concentrations:100 nM and 1000 nM (sheet 'Lestaurtinib' of Supplementary Table 1),run:Lestaurtinib_02438_R3,Plate:MR008) was 0.745 µM. The potency estimated from few doses (MAP2K2; [1]) was 0.782 µM, the potency estimated from few doses (MAP2K2; [2]) was 0.924 µM and the potency estimated from few doses (MAP2K2; [3]) was 0.838 µM. For the same substance, the potency estimated from few doses (MAP2K2; [4]) was 1.4 µM, the potency estimated from few doses (MAP2K2; [5]) was 1.36 µM and the potency estimated from few doses (MAP2K2; [6]) was 1.3 µM. The potency estimated from few doses (MAP2K2; compound concentrations:100 nM and 1000 nM (sheet 'Lestaurtinib' of Supplementary Table 1),run:Lestaurtinib_02487_R3,Plate:MR012) was 1.3 µM, the potency estimated from few doses (MAP2K2; [7]) was 1.43 µM and the potency estimated from few doses (MAP2K2; compound concentrations:100 nM and 1000 nM (sheet 'Lestaurtinib' of Supplementary Table 1),run:Lestaurtinib_02566_R2,Plate:MR014) was 1.24 µM. For the same substance, the potency estimated from few doses (MAP2K2; [8]) was 0.835 µM, the potency estimated from few doses (MAP2K2; compound concentrations:100 nM and 1000 nM (sheet 'Lestaurtinib' of Supplementary Table 1),run:Lestaurtinib_02572_R1,Plate:MR015) was 1.37 µM and the potency estimated from few doses (MAP2K2; [9]) was 1.37 µM. The potency estimated from few doses (MAP2K2; [10]) was 0.883 µM, the potency estimated from few doses (MAP2K2; [11]) was 0.852 µM and the potency estimated from few doses (MAP2K2; compound concentrations:100 nM and 1000 nM (sheet 'Lestaurtinib' of Supplementary Table 1),run:Lestaurtinib_02584_R3,Plate:MR017) was 1.58 µM. The potency estimated from few doses (MAP2K2; [12]) was 0.728 µM.
